Results filed as inconclusive are left out. Active and inactive are the calls of the source. Calls follow the shape of the dose curve; as a rule, active = well fitted curve in the direction sought with a large enough effect; inconclusive = small, poorly fitted or top-dose-only effect, or another doubt; inactive = no such curve, though single readings can be large; an effect the other way counts as inactive or inconclusive.
Experiments:
[1] = qHTS of pediatric cancer cell lines to identify multiple opportunities for drug repurposing: Primary screen for NB-EBc1 cells (AID 1347095); also: potency is read from the fitted curve at half-maximal effect
Procedure, shortened: (§1)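 Phenotypic viability qHTS, 48 h compound exposure, CellTiter-Glo luminescence read-out; multi-concentration dosing so that potency and efficacy derive directly from the primary screen's curves.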

[2] = qHTS of pediatric cancer cell lines to identify multiple opportunities for drug repurposing: Primary screen for U-2 OS cells (AID 1347096); also: nearly all actives have a fitted effect of over 50% in size
Procedure, shortened: (§2)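 Viability after 48 h compound treatment at 37C, 500-1,000 cells/well, read as ATP luminescence with CellTiter-Glo. Primary screens used 11-point (MIPE, 0.78 nM-46 µM) or 8-point (NPC, 0.59 nM-46 µM) final concentrations; follow-up screens used 11-point dilutions.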

[3] = qHTS of pediatric cancer cell lines to identify multiple opportunities for drug repurposing: Primary screen for SK-N-SH cells (AID 1347098); also: nearly all actives have a fitted effect of over 65% in size; also: potency is read from the fitted curve at half-maximal effect
Procedure, shortened: (§3)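 Cells (500-1,000/well) rested 5 h, then received compounds for 48 h; metabolically active cells were measured by CellTiter-Glo luminescence. Final concentrations spanned up to 46 µM (MIPE, 11-point) or 0.59 nM-46 µM (NPC, 8-point) in primary screens, 11-point in follow-ups.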

[4] = qHTS of pediatric cancer cell lines to identify multiple opportunities for drug repurposing: Primary screen for LAN-5 cells (AID 1347100); also: potency is read from the fitted curve at half-maximal effect
Procedure, shortened: as §2

[5] = qHTS of pediatric cancer cell lines to identify multiple opportunities for drug repurposing: Primary screen for BT-12 cells (AID 1347101); also: nearly all actives have a fitted effect of over 25% in size; also: potency is read from the fitted curve at half-maximal effect
Procedure, shortened: as §3

[6] = qHTS of pediatric cancer cell lines to identify multiple opportunities for drug repurposing: Primary screen for Rh18 cells (AID 1347102); also: nearly all actives have a fitted effect of over 65% in size; also: potency is read from the fitted curve at half-maximal effect
Procedure, shortened: as §2

[7] = qHTS of pediatric cancer cell lines to identify multiple opportunities for drug repurposing: Primary screen for OHS-50 cells (AID 1347103); also: nearly all actives have a fitted effect of over 40% in size; also: potency is read from the fitted curve at half-maximal effect
Procedure, shortened: as §3

[8] = qHTS of pediatric cancer cell lines to identify multiple opportunities for drug repurposing: Primary screen for RD cells (AID 1347104); also: nearly all actives have a fitted effect of over 55% in size; also: potency is read from the fitted curve at half-maximal effect
Procedure, shortened: as §1

[9] = qHTS of pediatric cancer cell lines to identify multiple opportunities for drug repurposing: Primary screen for Saos-2 cells (AID 1347097); also: nearly all actives have a fitted effect of over 40% in size; also: potency is read from the fitted curve at half-maximal effect
Procedure, shortened: as §1

[10] = qHTS of pediatric cancer cell lines to identify multiple opportunities for drug repurposing: Primary screen for NB1643 cells (AID 1347099); also: nearly all actives have a fitted effect of over 50% in size; also: potency is read from the fitted curve at half-maximal effect
Procedure, shortened: as §1

Measured: Potency

CC(C)(C)c1nc2c3cc[nH]c(=O)c3c3cc(F)ccc3c2[nH]1
active: [3] 9610 nM | [4] 2350 nM
inactive: [1] | [2] | [5] | [6]

Cc1ccccc1C(=O)Nc1ccc(C(=O)N2CCCC(O)c3cc(Cl)ccc32)c(C)c1 (stereo not given)
inactive: [1] | [2] | [4] | [5] | [6] | [7] | [8]

CNC(=O)c1ccc(Nc2cc(Nc3ccccc3S(=O)(=O)C(C)C)c3cc[nH]c3n2)nc1
active: [1] 1480 nM | [9] 1660 nM | [3] 4820 nM | [10] 5260 nM | [4] 93.5 nM | [5] 4850 nM | [6] 9350 nM | [7] 544 nM | [8] 5900 nM

C=CC(=O)Nc1cccc(Nc2nc(NC3CCC(N(C)C)CC3)nc3c2ncn3C(C)C)c1 (stereo not given)
active: [1] 166 nM | [9] 833 nM | [3] 136 nM | [10] 33.2 nM | [4] 14.8 nM | [5] 38.5 nM | [6] 418 nM | [7] 38.5 nM | [8] 83.3 nM

CC(=O)O[C@]1(C(C)=O)CC[C@H]2[C@@H]3C=C(C)C4=CC(=O)CC[C@]4(C)[C@@H]3CC[C@@]21C
active: [1] 2350 nM | [9] 11800 nM | [3] 3040 nM | [10] 2640 nM | [4] 5900 nM | [5] 15300 nM | [6] 13200 nM

CC(=O)OCC(=O)[C@@]1(O)CC[C@H]2[C@@H]3CCC4=CC(=O)CC[C@]4(C)[C@@H]3C(=O)C[C@@]21C
inactive: [1] | [9] | [3] | [10] | [4] | [5] | [6] | [7] | [8]

Cc1[nH]c(C=C2C(=O)Nc3ccccc32)c(C)c1CCC(=O)O
active: [1] 148 nM | [9] 3320 nM | [3] 541 nM | [10] 3320 nM | [4] 132 nM | [5] 7690 nM | [6] 23500 nM | [7] 1220 nM | [8] 18700 nM

COC1=C2C[C@@H](C)C[C@H](OC)[C@@H](O)[C@@H](C)C=C(C)[C@H](OC(N)=O)[C@@H](OC)C=CC=C(C)C(=O)NC(=CC1=O)C2=O
inactive: [9]
active: [1] 743 nM | [3] 2410 nM | [10] 4180 nM | [4] 8330 nM | [5] 6110 nM | [6] 5900 nM | [7] 6850 nM | [8] 5260 nM

N#CC(=Cc1ccc(O)c(O)c1)C(=O)NCc1ccccc1
active: [1] 23500 nM
inactive: [2] | [6]

O=C(O)CCCCC(CCSCc1ccccc1)SCc1ccccc1 (stereo not given)
active: [8] 33200 nM
inactive: [1] | [2] | [5]

CC(C)C[C@H](NC(=O)CNC(=O)c1cc(Cl)ccc1Cl)B1OC(=O)CC(CC(=O)O)(C(=O)O)O1 (stereo not given in full)
active: [1] 469 nM | [9] 372 nM | [3] 215 nM | [10] 372 nM | [4] 118 nM | [5] 217 nM | [6] 209 nM | [7] 193 nM | [8] 332 nM

C[C@H]1C[C@H]2[C@@H]3CCC4=CC(=O)C=C[C@]4(C)[C@@H]3C(=O)C[C@]2(C)[C@@]1(O)C(=O)CO
inactive: [1] | [9] | [3] | [10] | [4] | [5] | [6] | [8]

Cn1cc(C=CC(=O)c2cccc(F)c2)cc1C=CC(=O)NO
active: [3] 24100 nM
inactive: [1] | [2] | [5] | [6]

C=CCNC1=C2C[C@@H](C)C[C@H](OC)[C@@H](O)[C@@H](C)C=C(C)[C@H](OC(N)=O)[C@@H](OC)C=CC=C(C)C(=O)NC(=CC1=O)C2=O
active: [1] 1480 nM | [9] 1660 nM | [3] 2410 nM | [10] 1480 nM | [4] 2090 nM | [5] 19300 nM | [6] 833 nM | [7] 1220 nM | [8] 235 nM

CCc1cc(C(C)=NOCc2ccc(C3CCCCC3)c(C(F)(F)F)c2)ccc1CN1CC(C(=O)O)C1
active: [1] 20900 nM | [10] 2640 nM | [5] 3060 nM | [7] 8630 nM | [8] 5900 nM
inactive: [2]

COc1cc(N2CCC(C(N)=O)CC2)ccc1Nc1nc(N)c(Cl)c(Nc2ccccc2S(=O)(=O)C(C)C)n1
active: [1] 743 nM | [10] 526 nM | [4] 235 nM | [7] 61.1 nM
inactive: [2] | [5]

NC(=O)c1ncn([C@@H]2O[C@H](CO)[C@@H](O)[C@@H]2O)c1O
inactive: [1] | [9] | [3] | [10] | [4] | [5] | [6] | [7] | [8]

CC(=O)OC[C@@H]1O[C@@H](n2ccc(=O)[nH]c2=O)[C@H](OC(C)=O)[C@H]1OC(C)=O
inactive: [1] | [2] | [5] | [6] | [7] | [8]

N#Cc1c(C2CCNCC2)cc(-c2c(O)cccc2OCC2CC2)nc1N
inactive: [2]
active: [1] 18700 nM | [3] 21500 nM | [7] 15300 nM | [8] 16600 nM

From PubChem BioAssay (NCATS)
